# From article PMC7862700, “An all-to-all approach to the identification of sequence-specific readers for epigenetic DNA modifications on cytosine”
# Tests used:
# Experiment in all cases: DAPPL (digital affinity profiling via proximity ligation, sequencing); 10 mM Tris-HCl pH 7.5, 50 mM NaCl, 1 mM DTT, 4% glycerol, room temperature, 30 min; GST-TFs on glutathione beads, 16-mer random dsDNA library, 0.1% formaldehyde crosslink after washing; high values mean tight binding
# Conditions in all cases: protein: recombinant; tags: N-terminal GST; dsDNA, one strand shown
# [1] = target: T1, ERF (Homo sapiens, UniProt P50548 1-548)
# T1 sequence: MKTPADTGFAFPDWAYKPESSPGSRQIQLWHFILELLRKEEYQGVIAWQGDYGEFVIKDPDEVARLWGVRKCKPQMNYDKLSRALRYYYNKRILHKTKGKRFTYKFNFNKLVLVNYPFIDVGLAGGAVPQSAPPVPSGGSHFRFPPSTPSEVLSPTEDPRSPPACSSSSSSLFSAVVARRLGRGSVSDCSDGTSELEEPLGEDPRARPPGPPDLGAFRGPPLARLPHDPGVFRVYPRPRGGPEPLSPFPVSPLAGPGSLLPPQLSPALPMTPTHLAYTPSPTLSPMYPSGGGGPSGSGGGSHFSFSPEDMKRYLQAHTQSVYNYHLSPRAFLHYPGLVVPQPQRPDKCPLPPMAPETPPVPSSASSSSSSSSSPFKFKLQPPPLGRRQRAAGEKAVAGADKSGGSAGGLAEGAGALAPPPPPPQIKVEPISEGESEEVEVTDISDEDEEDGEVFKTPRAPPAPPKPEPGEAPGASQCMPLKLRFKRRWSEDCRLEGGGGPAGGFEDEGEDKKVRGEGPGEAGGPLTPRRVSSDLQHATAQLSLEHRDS
# Summary of the method: (§1)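 A tag-only sample was pooled with DNA-barcoded human transcription factors that had been expressed in yeast as GST fusions and captured on glutathione beads. The pools were incubated for 30 min at room temperature with 200 nmole of a random double-stranded 16-mer DNA library in Tris/NaCl/DTT/glycerol buffer, then washed, crosslinked with 0.1% formaldehyde, proximity-ligated (BsaI/T4 ligase, 1 h, 37 °C), PCR-amplified and sequenced on an Illumina NextSeq500. Binding signal is each hexamer's read frequency for a factor divided by its frequency for the tag-only sample.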
# [2] = target: T2, ETV3L (Homo sapiens, UniProt Q6ZN32 1-361)
# T2 sequence: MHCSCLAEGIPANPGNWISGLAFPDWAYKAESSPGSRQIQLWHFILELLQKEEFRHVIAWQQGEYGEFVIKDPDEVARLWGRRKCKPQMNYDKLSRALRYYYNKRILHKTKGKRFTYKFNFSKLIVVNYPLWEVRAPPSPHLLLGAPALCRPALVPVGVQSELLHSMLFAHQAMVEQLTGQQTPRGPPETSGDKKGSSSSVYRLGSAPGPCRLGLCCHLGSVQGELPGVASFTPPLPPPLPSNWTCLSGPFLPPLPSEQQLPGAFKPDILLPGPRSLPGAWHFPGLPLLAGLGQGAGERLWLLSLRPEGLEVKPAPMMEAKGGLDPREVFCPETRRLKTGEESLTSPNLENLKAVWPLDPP
# Summary of the method: as §1
# [3] = target: T3, ETS2 (Homo sapiens, UniProt P15036 1-469)
# T3 sequence: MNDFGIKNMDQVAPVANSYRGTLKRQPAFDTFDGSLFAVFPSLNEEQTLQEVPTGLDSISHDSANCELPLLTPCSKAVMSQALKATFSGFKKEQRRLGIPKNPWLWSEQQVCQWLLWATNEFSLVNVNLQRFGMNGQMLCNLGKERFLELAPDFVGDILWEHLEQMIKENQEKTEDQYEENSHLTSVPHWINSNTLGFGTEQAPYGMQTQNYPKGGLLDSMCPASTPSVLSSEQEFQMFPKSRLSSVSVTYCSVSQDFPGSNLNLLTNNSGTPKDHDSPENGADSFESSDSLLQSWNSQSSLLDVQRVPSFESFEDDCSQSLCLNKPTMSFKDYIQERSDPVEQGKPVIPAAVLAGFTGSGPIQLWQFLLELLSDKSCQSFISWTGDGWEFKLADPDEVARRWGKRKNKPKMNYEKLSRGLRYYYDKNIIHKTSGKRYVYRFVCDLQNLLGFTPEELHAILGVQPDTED
# Summary of the method: as §1
# [4] = target: T4, SPDEF (Homo sapiens, UniProt O95238 1-335)
# T4 sequence: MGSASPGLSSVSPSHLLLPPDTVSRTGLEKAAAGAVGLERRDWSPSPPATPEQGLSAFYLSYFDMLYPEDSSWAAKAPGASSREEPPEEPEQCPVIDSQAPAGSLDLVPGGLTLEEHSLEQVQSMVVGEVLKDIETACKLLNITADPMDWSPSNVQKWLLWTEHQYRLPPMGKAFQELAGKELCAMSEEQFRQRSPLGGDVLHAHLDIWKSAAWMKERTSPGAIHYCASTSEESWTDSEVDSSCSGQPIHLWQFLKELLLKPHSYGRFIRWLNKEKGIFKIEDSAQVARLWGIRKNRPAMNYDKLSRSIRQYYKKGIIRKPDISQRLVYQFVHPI
# Summary of the method: as §1
# [5] = target: T5, ETV7 (Homo sapiens, UniProt Q9Y603 1-341)
# T5 sequence: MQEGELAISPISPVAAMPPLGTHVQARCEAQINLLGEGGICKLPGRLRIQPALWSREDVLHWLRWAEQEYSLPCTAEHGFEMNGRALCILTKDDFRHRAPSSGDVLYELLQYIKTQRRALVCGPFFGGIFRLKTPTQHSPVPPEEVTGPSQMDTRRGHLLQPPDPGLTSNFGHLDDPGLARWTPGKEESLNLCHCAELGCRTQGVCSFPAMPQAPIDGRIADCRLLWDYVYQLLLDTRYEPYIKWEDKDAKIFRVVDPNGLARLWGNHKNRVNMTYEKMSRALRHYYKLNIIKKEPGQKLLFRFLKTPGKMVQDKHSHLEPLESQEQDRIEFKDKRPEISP
# Summary of the method: as §1
# [6] = target: T6, ELF5 (Homo sapiens, UniProt Q9UKW6-2 1-255)
# T6 sequence: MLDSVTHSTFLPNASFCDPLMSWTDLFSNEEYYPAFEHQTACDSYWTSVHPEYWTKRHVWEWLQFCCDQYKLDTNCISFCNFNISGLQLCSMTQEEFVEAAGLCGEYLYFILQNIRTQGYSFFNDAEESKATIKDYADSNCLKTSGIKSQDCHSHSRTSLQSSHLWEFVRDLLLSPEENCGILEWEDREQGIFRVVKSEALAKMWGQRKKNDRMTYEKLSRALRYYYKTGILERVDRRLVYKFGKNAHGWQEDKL
# Summary of the method: as §1
# [7] = target: T7, ETV3 (Homo sapiens, UniProt P41162-2 1-143)
# T7 sequence: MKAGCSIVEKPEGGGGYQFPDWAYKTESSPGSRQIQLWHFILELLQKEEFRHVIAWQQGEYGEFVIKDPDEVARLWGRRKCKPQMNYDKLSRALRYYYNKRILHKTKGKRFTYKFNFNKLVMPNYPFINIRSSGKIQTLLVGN
# Summary of the method: as §1
# [8] = target: ETV6 (Homo sapiens, UniProt P41212 1-452)
# Sequence of ETV6 (P41212 whole entry): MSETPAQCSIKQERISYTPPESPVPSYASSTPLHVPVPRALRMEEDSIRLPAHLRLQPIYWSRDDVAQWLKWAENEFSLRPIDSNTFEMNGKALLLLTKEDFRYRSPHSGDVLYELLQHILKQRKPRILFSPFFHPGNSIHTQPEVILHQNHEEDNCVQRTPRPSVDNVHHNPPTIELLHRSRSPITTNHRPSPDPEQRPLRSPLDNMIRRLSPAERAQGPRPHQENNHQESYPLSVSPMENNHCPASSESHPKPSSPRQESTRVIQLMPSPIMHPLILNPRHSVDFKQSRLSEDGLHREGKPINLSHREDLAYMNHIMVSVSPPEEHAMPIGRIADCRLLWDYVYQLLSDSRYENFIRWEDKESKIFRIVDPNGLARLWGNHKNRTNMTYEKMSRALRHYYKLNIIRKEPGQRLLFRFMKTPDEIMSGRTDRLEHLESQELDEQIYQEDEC
# Summary of the method: as §1
Sequence,binding signal [1],binding signal [2],binding signal [3],binding signal [4],binding signal [5],binding signal [6],binding signal [7],binding signal [8]
CAAGTA,"1.14 fold enrichment (6-mer frequency, TF over GST control)","1.09 fold enrichment (6-mer frequency, TF over GST control)","1.05 fold enrichment (6-mer frequency, TF over GST control)","1.08 fold enrichment (6-mer frequency, TF over GST control)","1.11 fold enrichment (6-mer frequency, TF over GST control)","1.06 fold enrichment (6-mer frequency, TF over GST control)","1.11 fold enrichment (6-mer frequency, TF over GST control)","1.14 fold enrichment (6-mer frequency, TF over GST control)"
CTTCTA,"1.5 fold enrichment (6-mer frequency, TF over GST control)","1.35 fold enrichment (6-mer frequency, TF over GST control)","1.53 fold enrichment (6-mer frequency, TF over GST control)","1.3 fold enrichment (6-mer frequency, TF over GST control)","1.43 fold enrichment (6-mer frequency, TF over GST control)","1.39 fold enrichment (6-mer frequency, TF over GST control)","1.2 fold enrichment (6-mer frequency, TF over GST control)","1.4 fold enrichment (6-mer frequency, TF over GST control)"
CAGGAA,"1.42 fold enrichment (6-mer frequency, TF over GST control)","1.53 fold enrichment (6-mer frequency, TF over GST control)","1.75 fold enrichment (6-mer frequency, TF over GST control)","1.53 fold enrichment (6-mer frequency, TF over GST control)","1.52 fold enrichment (6-mer frequency, TF over GST control)","2.12 fold enrichment (6-mer frequency, TF over GST control)","1.72 fold enrichment (6-mer frequency, TF over GST control)","1.83 fold enrichment (6-mer frequency, TF over GST control)"
CAACTA,"1.24 fold enrichment (6-mer frequency, TF over GST control)","1.29 fold enrichment (6-mer frequency, TF over GST control)","1.3 fold enrichment (6-mer frequency, TF over GST control)","1.32 fold enrichment (6-mer frequency, TF over GST control)","1.24 fold enrichment (6-mer frequency, TF over GST control)","1.26 fold enrichment (6-mer frequency, TF over GST control)","1.2 fold enrichment (6-mer frequency, TF over GST control)","1.25 fold enrichment (6-mer frequency, TF over GST control)"
TTGATC,"1.23 fold enrichment (6-mer frequency, TF over GST control)","1.2 fold enrichment (6-mer frequency, TF over GST control)","1.1 fold enrichment (6-mer frequency, TF over GST control)","1.24 fold enrichment (6-mer frequency, TF over GST control)","1.08 fold enrichment (6-mer frequency, TF over GST control)","1.21 fold enrichment (6-mer frequency, TF over GST control)","1.26 fold enrichment (6-mer frequency, TF over GST control)","1.09 fold enrichment (6-mer frequency, TF over GST control)"
GAAACA,"1.34 fold enrichment (6-mer frequency, TF over GST control)","1.4 fold enrichment (6-mer frequency, TF over GST control)","1.34 fold enrichment (6-mer frequency, TF over GST control)","1.3 fold enrichment (6-mer frequency, TF over GST control)","1.35 fold enrichment (6-mer frequency, TF over GST control)","1.39 fold enrichment (6-mer frequency, TF over GST control)","1.37 fold enrichment (6-mer frequency, TF over GST control)","1.45 fold enrichment (6-mer frequency, TF over GST control)"
CCGCCA,"1.36 fold enrichment (6-mer frequency, TF over GST control)","1.33 fold enrichment (6-mer frequency, TF over GST control)","1.22 fold enrichment (6-mer frequency, TF over GST control)","1.29 fold enrichment (6-mer frequency, TF over GST control)","1.26 fold enrichment (6-mer frequency, TF over GST control)","1.47 fold enrichment (6-mer frequency, TF over GST control)","1.43 fold enrichment (6-mer frequency, TF over GST control)","1.26 fold enrichment (6-mer frequency, TF over GST control)"
CTATTA,"1.08 fold enrichment (6-mer frequency, TF over GST control)","1.11 fold enrichment (6-mer frequency, TF over GST control)","1.14 fold enrichment (6-mer frequency, TF over GST control)","1.07 fold enrichment (6-mer frequency, TF over GST control)","1.07 fold enrichment (6-mer frequency, TF over GST control)","1.1 fold enrichment (6-mer frequency, TF over GST control)","1.05 fold enrichment (6-mer frequency, TF over GST control)","1.14 fold enrichment (6-mer frequency, TF over GST control)"
ATATGG,"1.16 fold enrichment (6-mer frequency, TF over GST control)","1.3 fold enrichment (6-mer frequency, TF over GST control)","1.32 fold enrichment (6-mer frequency, TF over GST control)","1.3 fold enrichment (6-mer frequency, TF over GST control)","1.34 fold enrichment (6-mer frequency, TF over GST control)","1.27 fold enrichment (6-mer frequency, TF over GST control)","1.35 fold enrichment (6-mer frequency, TF over GST control)","1.34 fold enrichment (6-mer frequency, TF over GST control)"
ACCCGC,"1.27 fold enrichment (6-mer frequency, TF over GST control)","1.34 fold enrichment (6-mer frequency, TF over GST control)","1.15 fold enrichment (6-mer frequency, TF over GST control)","1.16 fold enrichment (6-mer frequency, TF over GST control)","1.18 fold enrichment (6-mer frequency, TF over GST control)","1.25 fold enrichment (6-mer frequency, TF over GST control)","1.28 fold enrichment (6-mer frequency, TF over GST control)","1.32 fold enrichment (6-mer frequency, TF over GST control)"
AATCAG,"1.05 fold enrichment (6-mer frequency, TF over GST control)","1.15 fold enrichment (6-mer frequency, TF over GST control)","1.08 fold enrichment (6-mer frequency, TF over GST control)","1.01 fold enrichment (6-mer frequency, TF over GST control)","1.12 fold enrichment (6-mer frequency, TF over GST control)","1.04 fold enrichment (6-mer frequency, TF over GST control)","1.07 fold enrichment (6-mer frequency, TF over GST control)","1.14 fold enrichment (6-mer frequency, TF over GST control)"
CCATTG,"1.07 fold enrichment (6-mer frequency, TF over GST control)","1.22 fold enrichment (6-mer frequency, TF over GST control)","1.14 fold enrichment (6-mer frequency, TF over GST control)","1.02 fold enrichment (6-mer frequency, TF over GST control)","1.24 fold enrichment (6-mer frequency, TF over GST control)","1.19 fold enrichment (6-mer frequency, TF over GST control)","1.19 fold enrichment (6-mer frequency, TF over GST control)","1.12 fold enrichment (6-mer frequency, TF over GST control)"
CCTACA,"1.23 fold enrichment (6-mer frequency, TF over GST control)","1.35 fold enrichment (6-mer frequency, TF over GST control)","1.19 fold enrichment (6-mer frequency, TF over GST control)","1.17 fold enrichment (6-mer frequency, TF over GST control)","1.15 fold enrichment (6-mer frequency, TF over GST control)","1.41 fold enrichment (6-mer frequency, TF over GST control)","1.29 fold enrichment (6-mer frequency, TF over GST control)","1.29 fold enrichment (6-mer frequency, TF over GST control)"
ACATCA,"1.13 fold enrichment (6-mer frequency, TF over GST control)","1.08 fold enrichment (6-mer frequency, TF over GST control)","1.11 fold enrichment (6-mer frequency, TF over GST control)","1.07 fold enrichment (6-mer frequency, TF over GST control)","1.1 fold enrichment (6-mer frequency, TF over GST control)","1.07 fold enrichment (6-mer frequency, TF over GST control)","1.14 fold enrichment (6-mer frequency, TF over GST control)","1.16 fold enrichment (6-mer frequency, TF over GST control)"
